Of roughly 7,900 targets only a part is listed; those with a hit were picked by preference. About 0.6% of all pairs of compound and target were hits.
Experiments:
Test in all cases: log2 fold change, soluble protein after heating vs DMSO (PISA); higher = thermal stabilisation; K562 cells, 10 uM, 30 min; active = over 0.2 and 3.5 SD of the protein, either way, in both replicates (recomputed)
[1] = compound: NC(=O)Nc1cc(-c2cccc(F)c2)sc1C(=O)N[C@H]1CCCNC1
Method in brief: (§1)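 K562 cells at 2×10^6 cells/mL were treated with 10 μM compound for 30 min. Aliquots were heated for 3 min across 48°C-58°C, pooled, and extracted in PBS with 0.5% NP-40 at 4°C; soluble protein was the supernatant after 21,000xg for 90 min. Soluble protein was quantified by TMTpro 16plex LC-MS/MS with channel sums equalised, and reported as log2 fold change in thermal stability against DMSO controls, with values from duplicates.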

[2] = compound: NC(=O)c1cnc(N[C@@H]2CCCC[C@@H]2N)nc1Nc1cccc(-n2nccn2)c1
Method in brief: as §1

[3] = compound: NC1(c2ccc(-c3nc4ccn5c(=O)[nH]nc5c4cc3-c3ccccc3)cc2)CCC1
Method in brief: as §1

[4] = compound: NCC(=O)Nc1ccc(-n2nc(C(F)(F)F)cc2-c2ccc3c(ccc4ccccc43)c2)cc1
Method in brief: as §1

[5] = compound: Nc1ccccc1NC(=O)c1ccc(CNC(=O)OCc2cccnc2)cc1 [entinostat]
Method in brief: as §1

[6] = compound: O=C(CCCCCCC(=O)Nc1ccccc1)NO [vorinostat]
Method in brief: as §1

[7] = compound: O=C(CCCCCCNC(=O)c1cnc(N(c2ccccc2)c2ccccc2Cl)nc1)NO [citarinostat]
Method in brief: as §1

[8] = compound: O=C(O)c1ccc2c(c1)nc(Nc1cccc(Cl)c1)c1ccncc12 [silmitasertib]
Method in brief: as §1

[9] = compound: O=C1NC(=O)C(c2cnc3ccccn23)=C1c1cn2c3c(cc(F)cc13)CN(C(=O)N1CCCCC1)CC2
Method in brief: as §1

[10] = compound: c1cc(OCCN2CCCCC2)cc(-c2n[nH]c3ccc(-c4nnc[nH]4)cc23)c1
Method in brief: as §1

[11] = compound: c1cn2cc(-c3ccc4cn[nH]c4c3)nc(Nc3ccc(N4CCOCC4)cc3)c2n1 [entospletinib]
Method in brief: as §1

Measured: log2 fold change

FAF2 (UniProt Q96CS3)
UniProt Q96CS3, sequence (Q96CS3 whole entry, looked up): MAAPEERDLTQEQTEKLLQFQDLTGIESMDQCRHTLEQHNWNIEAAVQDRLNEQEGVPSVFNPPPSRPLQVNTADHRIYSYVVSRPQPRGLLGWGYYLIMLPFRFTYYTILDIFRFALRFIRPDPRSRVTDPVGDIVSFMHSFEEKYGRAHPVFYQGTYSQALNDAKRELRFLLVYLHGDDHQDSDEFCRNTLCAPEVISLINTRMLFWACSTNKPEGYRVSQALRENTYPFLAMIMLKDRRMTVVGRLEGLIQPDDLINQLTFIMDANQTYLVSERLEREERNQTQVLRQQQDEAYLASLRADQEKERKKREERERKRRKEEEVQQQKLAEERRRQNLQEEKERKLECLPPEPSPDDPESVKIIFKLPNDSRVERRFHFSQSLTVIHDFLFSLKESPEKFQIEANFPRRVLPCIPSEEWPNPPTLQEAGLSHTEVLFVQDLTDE
inactive: [1] -0.016 | [2] -0.038 | [3] -0.038 | [4] -0.027 | [5] 0.021 | [6] 0.092 | [7] 0.015 | [8] 0.007 | [9] -0.054 | [10] -0.018 | [11] -0.015

FAM177A1 isoform 2 (UniProt Q8N128)
UniProt Q8N128, sequence (Q8N128 whole entry, looked up): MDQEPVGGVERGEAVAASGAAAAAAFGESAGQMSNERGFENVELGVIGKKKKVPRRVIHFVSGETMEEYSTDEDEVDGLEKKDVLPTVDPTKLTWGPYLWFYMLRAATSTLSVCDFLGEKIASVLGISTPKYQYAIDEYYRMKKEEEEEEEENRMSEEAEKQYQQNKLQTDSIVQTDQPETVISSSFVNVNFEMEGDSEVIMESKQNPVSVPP
inactive: [1] 0.047 | [2] -0.053 | [3] -0.023 | [4] -0.038 | [5] 0.007 | [6] 0.072 | [7] 0.047 | [8] 0.029 | [9] -0.089 | [10] 0.002 | [11] 0.05

DHRS3 (UniProt O75911)
UniProt O75911, sequence (O75911 whole entry, looked up): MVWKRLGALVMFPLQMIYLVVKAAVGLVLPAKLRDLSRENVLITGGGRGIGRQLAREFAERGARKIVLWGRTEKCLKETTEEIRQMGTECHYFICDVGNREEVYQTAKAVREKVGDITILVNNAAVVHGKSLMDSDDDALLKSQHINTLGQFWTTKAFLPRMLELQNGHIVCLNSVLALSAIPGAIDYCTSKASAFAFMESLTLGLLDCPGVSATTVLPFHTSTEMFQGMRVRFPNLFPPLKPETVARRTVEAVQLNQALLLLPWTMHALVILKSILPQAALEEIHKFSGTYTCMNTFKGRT
inactive: [1] -0.032 | [2] -0.047 | [3] -0.081 | [4] -0.06 | [5] 0.05 | [6] -0.084 | [7] 0.024 | [8] 0.009 | [9] 0.046 | [10] -0.06 | [11] -0.041

DHPS (UniProt P49366)
inactive: [1] 0.01 | [2] 0.051 | [3] 0.014 | [4] 0.053 | [5] -0.045 | [6] 0.04 | [7] 0.022 | [8] -0.013 | [9] 0.08 | [10] -0.026 | [11] -0.003

DDX39A (UniProt O00148)
UniProt O00148, sequence (O00148 whole entry, looked up): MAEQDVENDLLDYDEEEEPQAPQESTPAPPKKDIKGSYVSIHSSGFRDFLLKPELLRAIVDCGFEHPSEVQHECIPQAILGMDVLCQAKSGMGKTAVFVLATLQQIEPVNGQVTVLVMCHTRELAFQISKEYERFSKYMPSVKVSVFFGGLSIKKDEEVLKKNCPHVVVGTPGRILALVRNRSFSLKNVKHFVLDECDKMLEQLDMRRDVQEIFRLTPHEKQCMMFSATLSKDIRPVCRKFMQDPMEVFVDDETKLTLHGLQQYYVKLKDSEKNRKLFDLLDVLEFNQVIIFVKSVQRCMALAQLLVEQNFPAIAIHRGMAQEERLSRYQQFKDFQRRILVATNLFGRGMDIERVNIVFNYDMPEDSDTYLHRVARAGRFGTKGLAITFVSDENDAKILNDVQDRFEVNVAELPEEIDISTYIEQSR
inactive: [1] -0.067 | [2] -0.04 | [3] 0.057 | [4] -0.042 | [5] -0.003 | [6] 0.048 | [7] -0.006 | [8] -0.011 | [9] -0.107 | [10] -0.233 | [11] 0.022

DNTTIP2 (UniProt Q5QJE6)
inactive: [1] 0.14 | [2] -0.054 | [3] 0.155 | [4] 0.029 | [5] -0.03 | [6] 0.045 | [7] 0.016 | [8] 0.102 | [9] -0.028 | [10] -0.095 | [11] 0.108

ECH1 (UniProt Q13011)
inactive: [1] 0 | [2] -0.101 | [3] 0.295 | [4] -0.078 | [5] -0.025 | [6] -0.015 | [7] 0.002 | [8] -0.072 | [9] -0.076 | [10] 0.038 | [11] 0.024

DAG1 (UniProt Q14118)
inactive: [1] -0.035 | [2] 0.123 | [3] 0.081 | [4] -0.054 | [5] -0.013 | [6] 0.023 | [7] -0.015 | [8] -0.005 | [9] -0.015 | [10] -0.001 | [11] 0.003

FAM122A (UniProt Q96E09)
UniProt Q96E09, sequence (Q96E09 whole entry, looked up): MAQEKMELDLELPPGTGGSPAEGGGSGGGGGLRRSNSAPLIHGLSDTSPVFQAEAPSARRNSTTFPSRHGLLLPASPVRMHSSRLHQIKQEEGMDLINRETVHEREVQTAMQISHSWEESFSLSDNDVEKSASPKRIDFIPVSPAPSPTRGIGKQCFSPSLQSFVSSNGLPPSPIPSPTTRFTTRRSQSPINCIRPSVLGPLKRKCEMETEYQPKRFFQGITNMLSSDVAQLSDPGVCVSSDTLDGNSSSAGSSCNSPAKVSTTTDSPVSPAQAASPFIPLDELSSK
inactive: [1] -0.031 | [2] 0.076 | [3] -0.048 | [4] 0.023 | [5] 0.143 | [6] 0.025 | [7] -0.009 | [8] 0.005 | [9] -0.052 | [10] 0.062 | [11] -0.012

DHCR7 (UniProt Q9UBM7)
UniProt Q9UBM7, sequence (Q9UBM7 whole entry, looked up): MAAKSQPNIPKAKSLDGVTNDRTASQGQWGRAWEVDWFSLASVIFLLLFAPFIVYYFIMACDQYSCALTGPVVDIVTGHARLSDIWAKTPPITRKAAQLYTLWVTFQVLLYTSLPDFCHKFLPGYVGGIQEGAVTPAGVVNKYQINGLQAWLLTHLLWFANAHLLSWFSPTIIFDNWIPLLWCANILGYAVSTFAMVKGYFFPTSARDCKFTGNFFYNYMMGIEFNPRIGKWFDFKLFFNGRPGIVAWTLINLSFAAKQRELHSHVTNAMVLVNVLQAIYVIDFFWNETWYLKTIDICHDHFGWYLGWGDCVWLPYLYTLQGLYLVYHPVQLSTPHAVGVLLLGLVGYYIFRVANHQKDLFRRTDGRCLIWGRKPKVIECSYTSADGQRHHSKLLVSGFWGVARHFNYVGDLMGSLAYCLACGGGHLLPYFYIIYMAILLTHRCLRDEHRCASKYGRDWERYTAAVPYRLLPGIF
inactive: [1] 0.08 | [2] 0.014 | [3] 0.239 | [4] -0.134 | [5] 0.082 | [6] 0.03 | [7] -0.023 | [8] -0.084 | [9] -0.04 | [10] -0.026 | [11] -0.045

DCTN1 isoform 4 (UniProt Q14203)
UniProt Q14203, sequence (Q14203 whole entry, looked up): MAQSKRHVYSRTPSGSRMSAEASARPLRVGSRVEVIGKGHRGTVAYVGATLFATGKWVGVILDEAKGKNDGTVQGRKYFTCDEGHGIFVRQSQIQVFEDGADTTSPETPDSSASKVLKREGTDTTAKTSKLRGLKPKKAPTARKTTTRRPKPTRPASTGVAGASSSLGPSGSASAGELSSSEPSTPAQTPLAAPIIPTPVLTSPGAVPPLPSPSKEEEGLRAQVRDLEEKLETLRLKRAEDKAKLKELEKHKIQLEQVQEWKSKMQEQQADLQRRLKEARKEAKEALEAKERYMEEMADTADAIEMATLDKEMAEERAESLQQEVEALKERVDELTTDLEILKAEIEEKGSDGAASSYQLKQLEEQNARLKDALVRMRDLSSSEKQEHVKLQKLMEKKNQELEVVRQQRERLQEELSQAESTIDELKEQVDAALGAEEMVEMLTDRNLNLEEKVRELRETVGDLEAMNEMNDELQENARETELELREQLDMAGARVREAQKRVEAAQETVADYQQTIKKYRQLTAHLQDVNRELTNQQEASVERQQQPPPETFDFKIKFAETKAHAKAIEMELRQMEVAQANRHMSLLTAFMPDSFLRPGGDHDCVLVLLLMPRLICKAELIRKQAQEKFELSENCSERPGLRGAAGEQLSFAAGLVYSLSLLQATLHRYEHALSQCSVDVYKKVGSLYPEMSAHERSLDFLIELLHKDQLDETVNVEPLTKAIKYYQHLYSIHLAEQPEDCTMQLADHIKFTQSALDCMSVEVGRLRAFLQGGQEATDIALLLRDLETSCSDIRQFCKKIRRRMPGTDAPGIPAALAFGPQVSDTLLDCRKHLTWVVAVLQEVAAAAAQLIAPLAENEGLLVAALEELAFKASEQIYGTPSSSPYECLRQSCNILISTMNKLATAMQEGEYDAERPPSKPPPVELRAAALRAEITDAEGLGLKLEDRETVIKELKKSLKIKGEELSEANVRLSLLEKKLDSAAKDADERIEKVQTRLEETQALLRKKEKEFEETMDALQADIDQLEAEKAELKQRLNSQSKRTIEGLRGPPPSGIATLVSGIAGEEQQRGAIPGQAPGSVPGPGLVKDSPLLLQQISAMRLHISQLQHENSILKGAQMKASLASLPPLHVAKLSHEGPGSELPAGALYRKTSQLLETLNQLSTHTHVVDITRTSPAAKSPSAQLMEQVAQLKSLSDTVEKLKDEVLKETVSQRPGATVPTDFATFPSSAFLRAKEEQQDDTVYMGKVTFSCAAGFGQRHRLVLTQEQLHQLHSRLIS
inactive: [1] 0.002 | [2] -0.052 | [3] -0.033 | [4] 0.019 | [5] 0.049 | [6] 0.029 | [7] 0.007 | [8] 0.046 | [9] 0.081 | [10] -0.089 | [11] 0.061

DIP2A (UniProt Q14689)
UniProt Q14689, sequence (Q14689 whole entry, looked up): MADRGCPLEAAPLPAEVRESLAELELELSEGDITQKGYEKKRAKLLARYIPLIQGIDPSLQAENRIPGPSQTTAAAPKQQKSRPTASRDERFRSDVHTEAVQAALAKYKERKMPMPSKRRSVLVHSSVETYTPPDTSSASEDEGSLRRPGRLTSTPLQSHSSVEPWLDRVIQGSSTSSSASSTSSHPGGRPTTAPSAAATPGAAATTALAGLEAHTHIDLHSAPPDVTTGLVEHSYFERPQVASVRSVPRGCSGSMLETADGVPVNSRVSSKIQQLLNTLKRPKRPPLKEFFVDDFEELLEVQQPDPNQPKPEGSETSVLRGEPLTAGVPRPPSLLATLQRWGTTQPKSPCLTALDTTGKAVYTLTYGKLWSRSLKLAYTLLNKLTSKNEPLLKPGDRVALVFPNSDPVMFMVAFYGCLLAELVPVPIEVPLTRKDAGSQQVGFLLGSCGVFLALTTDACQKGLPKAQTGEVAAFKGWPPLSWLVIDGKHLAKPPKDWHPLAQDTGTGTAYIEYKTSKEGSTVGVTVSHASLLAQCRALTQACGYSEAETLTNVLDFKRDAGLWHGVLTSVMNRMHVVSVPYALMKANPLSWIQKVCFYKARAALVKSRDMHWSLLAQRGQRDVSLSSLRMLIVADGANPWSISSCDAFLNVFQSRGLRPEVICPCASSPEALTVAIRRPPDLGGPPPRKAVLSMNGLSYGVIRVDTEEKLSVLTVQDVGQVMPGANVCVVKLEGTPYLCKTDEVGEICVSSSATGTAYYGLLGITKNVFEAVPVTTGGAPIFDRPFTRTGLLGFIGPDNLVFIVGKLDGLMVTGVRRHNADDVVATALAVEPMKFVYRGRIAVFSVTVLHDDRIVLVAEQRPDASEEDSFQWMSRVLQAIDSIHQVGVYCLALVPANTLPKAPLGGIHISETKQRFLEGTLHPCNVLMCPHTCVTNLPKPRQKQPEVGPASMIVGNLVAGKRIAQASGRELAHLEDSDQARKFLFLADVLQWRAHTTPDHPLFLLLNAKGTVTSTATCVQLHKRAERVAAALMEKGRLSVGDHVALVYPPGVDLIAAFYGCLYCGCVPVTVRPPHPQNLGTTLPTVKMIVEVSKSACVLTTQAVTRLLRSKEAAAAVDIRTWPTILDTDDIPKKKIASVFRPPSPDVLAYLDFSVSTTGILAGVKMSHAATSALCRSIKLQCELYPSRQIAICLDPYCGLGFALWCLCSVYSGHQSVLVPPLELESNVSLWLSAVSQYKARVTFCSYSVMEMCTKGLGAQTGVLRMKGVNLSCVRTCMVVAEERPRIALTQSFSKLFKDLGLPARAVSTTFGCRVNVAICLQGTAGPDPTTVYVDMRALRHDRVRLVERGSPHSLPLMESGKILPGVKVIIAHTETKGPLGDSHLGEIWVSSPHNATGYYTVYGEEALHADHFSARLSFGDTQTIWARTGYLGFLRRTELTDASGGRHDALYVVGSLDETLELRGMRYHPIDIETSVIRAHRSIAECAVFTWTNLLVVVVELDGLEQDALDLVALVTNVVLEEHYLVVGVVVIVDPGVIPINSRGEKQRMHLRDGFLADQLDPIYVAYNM
inactive: [1] -0.056 | [2] 0.007 | [3] -0.356 | [4] 0.017 | [5] 0.002 | [6] 0.031 | [7] 0.043 | [8] 0.1 | [9] -0.016 | [10] 0.004 | [11] -0.128

CTSC (UniProt P53634)
inactive: [1] 0.019 | [2] -0.015 | [3] -0.11 | [4] 0.086 | [5] -0.053 | [6] -0.016 | [7] 0.015 | [8] -0.053 | [9] -0.057 | [10] 0.063 | [11] -0.047

EBNA1BP2 (UniProt Q99848)
inactive: [1] 0.05 | [2] 0.006 | [3] 0.195 | [4] 0.158 | [5] -0.029 | [6] 0.133 | [7] 0.041 | [8] 0.151 | [9] 0.352 | [10] -0.292 | [11] 0.031

— the supplement of paper PMC10849652
